Screening results deposited in PubChem BioAssay by several laboratories.
Sampled rows, rich in hits. Any-hit rate of the full collection: about 22%.
CYP2C19 inh: blockers of cytochrome P450 2C19 activity – biochemical, luminescence, ADME assay, primary screen; hit rate 21% among 96,000; CYP2C19 Supersomes, luciferin-H EGE luminescence, 30 min; AID 778, 2007; P33261; inhibition, % at 5 µM;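 active = CYP2C19 inhibition above a set limit at 5 µM in the primary screen, cut at about 50% in these data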
Target sequence (P33261 whole entry, looked up): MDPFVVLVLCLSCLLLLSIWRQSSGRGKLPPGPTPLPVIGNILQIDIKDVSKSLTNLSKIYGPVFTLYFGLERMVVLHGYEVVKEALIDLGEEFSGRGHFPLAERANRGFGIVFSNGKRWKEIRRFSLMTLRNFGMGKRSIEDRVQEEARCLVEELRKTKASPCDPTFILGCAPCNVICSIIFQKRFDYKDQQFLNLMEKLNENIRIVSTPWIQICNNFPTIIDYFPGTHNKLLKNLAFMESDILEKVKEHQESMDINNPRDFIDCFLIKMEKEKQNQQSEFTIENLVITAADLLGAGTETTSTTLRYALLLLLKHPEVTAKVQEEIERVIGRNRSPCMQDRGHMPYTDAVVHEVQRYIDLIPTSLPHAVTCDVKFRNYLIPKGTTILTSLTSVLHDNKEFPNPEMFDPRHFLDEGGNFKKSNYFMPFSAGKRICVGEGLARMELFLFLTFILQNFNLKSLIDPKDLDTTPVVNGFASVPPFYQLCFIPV
CYP2C9 act: human CYP2C9 activators, primary screen, biochemical, luminescence; Cytochrome P450 2C9 (Homo sapiens), P11712; recombinant CYP2C9, luciferin-H conversion; active compounds read high; factor 1 = untreated enzyme, 0 = blocked; activation factor at 5 µM; hit rate 1.4% among 96,000; AID 1024, 2008;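 active = activation factor of 2 or more for CYP2C9 at a 5 µM dose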
CYP2C9 inhib: blockers of cytochrome P450 2C9 activity – biochemical, luminescence, ADME assay, primary screen. P11712. CYP2C9 Supersomes, luciferin-H conversion. inhibition, % at 5 µM. hit rate 20% among 96,000. AID 777, 2007;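 active = blocking of liver enzyme CYP2C9 beyond about 50% at 5 µM, limit read from the data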
CYP2C19 act: human CYP2C19 activators, primary screen, biochemical, luminescence; Cytochrome P450 2C19 (Homo sapiens), P33261; recombinant CYP2C19, luciferin-H EGE luminescence; active compounds read high; 0 = fully inhibited enzyme, 1 = untreated enzyme; activation factor at 5 µM; 96,000 tested, under 10 active; AID 1025, 2008;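 active = activation factor of at least 2 at 5 µM in the primary screen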
F-actin modifier: modifiers of F-actin cytoskeleton organization, primary screen, imaging, HUVEC, phalloidin staining, high-content imaging; HUVEC TNFa F-actin phalloidin imaging; inhibition, % at 2 µM; hit rate 0.18% among 91,000;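 active = inhibition above the batch mean plus 3 SD and confirmed as a hit by visual image inspection, cut at about 30% in these data, passing the limit was not always enough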
E-sel TNF inh: E-selectin induction blockers in HUVEC – imaging, immunofluorescence, high content, primary screen. inhibition, % at 2 µM. HUVEC TNFa-induced E-selectin immunofluorescence. hit rate 0.71% among 120,000;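 active = inhibition above the batch mean plus 3 SD, and confirmed as a hit on visual image review, cut at about 43% in these data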
A number is an active result; – = inactive; · = no result given.

SMILES	CYP2C19 inh	CYP2C9 act	CYP2C9 inhib	CYP2C19 act	F-actin modifier	E-sel TNF inh
O=C(c1ccc2c(c1)OCO2)N(CC1CCCO1)C1(C(=O)NC2CCCC2)CCCCC1 (stereo not given)	51	–	55	–	·	–
CCn1c(CNC(=O)C23CC4CC(CC(C4)C2)C3)nnc1SCC(=O)Nc1nnc(C)s1	–	–	–	–	–	–
O=C(COc1ccccc1)Nc1ccc(S(=O)(=O)N2CCCCCC2)cc1	–	–	–	–	–	·
O=c1ccc(NS(=O)(=O)c2ccccc2)cn1Cc1ccc(Cl)c(Cl)c1	98.4	–	79.4	–	–	–
C=CCC(O)(CCN1CCCCC1)c1ccccc1 (stereo not given)	–	–	–	–	–	–
CC(C)NCCOCCOc1ccccc1F	–	–	–	–	–	·
COc1ccccc1NC(=O)C(O)C(O)C(=O)Nc1ccccc1OC (stereo not given)	–	3.2	–	–	–	–
CCCNC(=O)c1ccc(CNc2c(N3CCC(C(=O)OCC)CC3)c(=O)c2=O)cc1	–	–	–	–	–	–
Nc1nc(N2CCN(C/C=C/c3ccccc3)CC2)nc2ccccc12	51	–	70	–	–	–
CNC(=S)N(Cc1ccc(OC)cc1)C1CC(=O)N(c2ccc(C(=O)OC)cc2)C1=O (stereo not given)	·	·	·	·	·	–
COc1ccc(NC(=O)c2oc3ccccc3c2NC(=O)c2ccc3c(c2)OCO3)cc1	–	–	55	–	–	·
COc1ccc(N2CCN(c3ncccn3)CC2)cc1	92	–	–	–	–	–
O=C(CN(Cc1ccc2c(c1)OCO2)C(=O)c1cnsn1)NC1CCCC1	88.2	–	–	–	–	–
COc1cccc(C2C(C#N)=C(N)OC3=C2C(=O)CC(c2ccco2)C3)c1OCc1ccc(F)cc1 (stereo not given)	80	–	89	–	–	–
CCOC(=O)C1CCN(CC(O)COc2ccc(C(C)(C)C)cc2)CC1 (stereo not given)	56	–	–	–	–	–
COc1ccc(C(=O)NCC(=O)OCC(=O)NCc2cccs2)cc1	·	·	·	·	·	–
CC(C)(C)NC(=O)C1CCCN(S(=O)(=O)c2cccc3cccnc23)C1 (stereo not given)	–	2.7	–	–	·	·
Cc1ccc(N2CCN(C(=O)c3ccccc3NC(=O)C3CCCCC3C(=O)O)CC2)cc1 (stereo not given)	·	·	·	·	·	–
N#Cc1nc(COc2cccc(Cl)c2)oc1NCc1ccncc1	100	–	100	–	–	–
CC(C)CNc1c(N)c(=O)oc2ccccc12	–	–	–	–	·	–
CCOc1ccc2cc(C#N)c(SCC(=O)N3CCC(C)CC3)nc2c1	–	–	63.3	–	–	–
CCN(CC)C(=O)c1sc(NC(=O)Cc2cccs2)c(C#N)c1C	–	–	–	–	–	–
O=C(CO/N=C/c1cccc([N+](=O)[O-])c1)Nc1ccc2ccccc2c1	–	–	88.0	–	–	–
CC(C)NC(=O)COC(=O)c1ccc(Cl)c(S(=O)(=O)N2CCCC2)c1	–	–	–	–	–	–
CCn1c(C)nc2cc(S(=O)(=O)N3CCCC3)ccc21	–	–	–	–	–	·
SMILES	CYP2C19 inh	CYP2C9 act	CYP2C9 inhib	CYP2C19 act	F-actin modifier	E-sel TNF inh
CCN(CC)S(=O)(=O)c1cccc(-c2nnc(SCc3nnc(-c4ccccc4)o3)n2C)c1	88	–	55	–	–	–
CSc1nsc(SCC(=O)Nc2cccc(C(C)=O)c2)n1	–	–	51.2	–	–	–
CC(C)(C)C1=Nn2c(nnc2C2CCCCC2)SC1	68	–	–	–	–	–
c1ccc(-n2ncc3c(NCc4cccnc4)ncnc32)cc1	–	–	69	–	–	–
CCN(CC)S(=O)(=O)c1ccc(NS(=O)(=O)c2cccs2)cc1	·	·	·	·	·	–
N#Cc1cc2c(nc1SCC(=O)Nc1sc3c(c1C#N)CCC3)CCCCCC2	–	–	–	–	–	–
N#C/C(=C\c1cn(-c2ccccc2)nc1-c1cccnc1)c1nnc2n1CCCCC2	59	–	93	–	·	–
O=C(CSc1nnc2scc(-c3ccccc3)n12)NCc1ccc2c(c1)OCO2	68	–	–	–	–	–
CCn1cc(C(=O)NCC2CCCO2)c2cc(OC)c(OC)cc2c1=O (stereo not given)	–	–	–	–	–	·
Cn1c(Cc2ccc3c(c2)OCO3)nnc1SCC(=O)NC(C)(C)C	·	·	·	·	·	–
COc1ccc(C(c2nnnn2C2CCCC2)N2CCC(C(N)=O)CC2)c(OC)c1 (stereo not given)	–	–	–	–	·	–
COc1ccc(CN=C(C)c2c(C(F)(F)F)[nH]n(-c3nc4ccccc4s3)c2=O)cc1	–	–	–	–	–	–
CCOc1ccc(N/C(=C(/C(Cl)=C(Cl)Cl)[N+](=O)[O-])n2cncn2)cc1	61	–	68	–	–	–
O=C(COC(=O)[C@H](Cc1ccccc1)N1C(=O)c2ccccc2C1=O)Nc1ccc2c(c1)OCO2	81	–	99	–	–	–
O=C(NCCCN1CCOCC1)C(C(=O)c1ccccc1)n1ccccc1=O (stereo not given)	–	–	–	–	–	–
COc1ccc(N2CSC3=C(C#N)C(c4cccs4)CC(=O)N3C2)cc1 (stereo not given)	–	–	–	–	·	–
CCOC(=O)C1CCN(Cc2ccc(F)cc2)CC1	·	·	·	·	–	–
O=P1(c2ccccc2)C=Cn2c1cc1c2CCCC1 (stereo not given)	·	·	·	·	·	–
CCOc1ccc2cc(C#N)c(SCC(=O)NC(C)CC)nc2c1 (stereo not given)	–	–	53.6	–	–	–
Clc1ccc2nc(CN3CCCCC3)cn2c1	–	–	–	–	–	·
CN1C(=O)C2(NCCc3c2[nH]c2ccccc32)c2ccccc21 (stereo not given)	81	–	–	–	–	–
O=C(OCC(=O)N1c2ccccc2Sc2ccccc21)C1CC(=O)N(Cc2ccco2)C1 (stereo not given)	70	–	89	–	–	–
Cc1nnc(SCC(=O)NCc2ccco2)n1-c1ccc(F)cc1	·	·	·	·	–	–
COc1ccccc1C1/C(=C(/O)c2ccccc2)C(=O)C(=O)N1CC(C)C (stereo not given)	–	–	59	–	·	–
COCCOC(=O)C1=C(C)NC2=C(C(=O)CC(C)(C)C2)C1c1ccc2c(c1)OCO2 (stereo not given)	90	–	82	–	–	·
COc1c(F)c(F)c(C(=O)Nc2ccccc2N2CCN(C(=O)C(C)C)CC2)c(F)c1F	61	–	78	–	–	–
Cc1noc(C)c1COC(=O)c1cnc(Cl)c(Cl)c1	·	·	·	·	·	–
COCCCn1c(-c2ccc(Cl)cc2)n[nH]c1=S	77	–	–	–	–	–
CCC(=O)Nc1cccc(C(=O)/C=C/c2cc(Br)ccc2OC)c1	62	–	–	–	–	–
